From PubChem BioAssay
Hits are enriched below; roughly 3% of the tested compounds scored in any of these assays.
SNCA viab count: GF-AFC viability counterscreen for inhibitors of alpha-synuclein gene (SNCA) expression; HEK-293-SNCA-luc viability, GF-AFC fluorescence, 24 h; Potency, µM (series often up to 57.1 µM), usual class: cytotoxic; actives 0.12% (n = 150,000); AID 1671193, 2021; further: nearly all actives have a fitted effect of over 30% in size
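Cytotoxicity counterscreen: after 24 h compound treatment of genome-edited SNCA-luciferase HEK-293 cells, live-cell protease substrate GF-AFC read by fluorescence after 30 min; activity scaled between DMSO (0%) and medium-only (-100%), curves Hill-fitted.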
IP6K1 inh: Primary qHTS assay for small molecule inhibitors of Inositol hexaphosphate kinase 1 (IP6K1). Inositol hexakisphosphate kinase 1 (Homo sapiens), Q92551. IP6K1 kinase, ADP-Glo luminescence, 2 h; stronger effect = lower value. activity change, % (series mostly up to about 58 µM). actives 0.81% (n = 140,000). AID 1645851, 2021; in the data active means activity change below about -25%
Target sequence (Q92551 whole entry, looked up): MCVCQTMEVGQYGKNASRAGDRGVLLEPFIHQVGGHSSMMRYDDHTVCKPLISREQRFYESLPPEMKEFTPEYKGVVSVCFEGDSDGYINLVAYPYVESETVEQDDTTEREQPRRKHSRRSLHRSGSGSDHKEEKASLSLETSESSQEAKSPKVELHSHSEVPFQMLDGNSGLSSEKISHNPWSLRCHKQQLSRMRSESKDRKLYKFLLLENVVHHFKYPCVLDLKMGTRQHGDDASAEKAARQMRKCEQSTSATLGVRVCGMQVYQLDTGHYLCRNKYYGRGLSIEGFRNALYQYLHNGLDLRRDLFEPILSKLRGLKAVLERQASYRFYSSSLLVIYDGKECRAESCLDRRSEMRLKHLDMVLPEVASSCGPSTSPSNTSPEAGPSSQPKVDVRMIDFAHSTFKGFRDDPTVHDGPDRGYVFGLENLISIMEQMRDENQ
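ADP-Glo luminescence measures ADP made by human IP6K1 during a 2 h RT reaction with ATP/IP6 (mix at 1.3 mM/130 uM); top library doses 57.5 and 19.1 uM final.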
SNCA expr inh: Primary qHTS assay for inhibitors of alpha-synuclein gene (SNCA) expression; Potency, µM (titrated, usually from 57.2 µM), most hits filed as inhibitors; actives 0.17% (n = 140,000); HEK-293 SNCA-luciferase knock-in, luminescence, 24 h; further: nearly all actives have a fitted effect of over 45% in size
KDM5B inh: Primary screen for KDM5B Histone Demethylases FDH-coupled qHTS; KDM5B demethylase, FDH-coupled NADH fluorescence (FDH is formaldehyde dehydrogenase); Potency, µM (series often up to 57.7 µM), usual class: inhibitors; actives 2.6% (n = 220,000); Lysine-specific demethylase 5B (Homo sapiens), Q9UGL1; AID 1347165, 2019; further: nearly all actives have a fitted effect of over 70% in size
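Coupled FDH/NAD⁺ fluorescence readout. KDM5BΔAP 200 nM final; compound titration, 10 min RT preincubation; substrate mix 12.5 µM H3K4me3, 25 µM 2-OG, 50 µM Fe(II), 100 µM ascorbate, 0.25 mM NAD⁺, 0.25 U/mL FDH; ΔRFU over 30 min.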
Of the large screens only hits and unclear results are named; the others gave an inactive call. Unless noted, the call rests on the fitted dose curve; in most records, active means well fitted curve in the direction sought with a large enough effect; inconclusive means small, poorly fitted or top-dose-only effect, or another doubt; inactive means no such curve, though single readings can be large; an effect the other way counts as inactive or inconclusive.

CCn1ccc(C(=O)NCC2Cn3cccc3CN2Cc2ccccc2)n1 (stereo not drawn)	KDM5B inh 28µM
COCC(=O)N1CCc2nc(C)nc(-c3ccc(OC)cc3)c2C1	KDM5B inh 32µM
O=C(NCc1ccc(Cl)cc1)c1noc(-c2ccc3c(c2)OCO3)n1	KDM5B inh inconclusive
O=C(NCCC1CCN(C(=O)Nc2cc(F)cc(F)c2)CC1)c1ccccc1	none
Cc1ccc(-c2csc3ncnc(Sc4nnc(CN5CCCC5)o4)c23)cc1	none (no result: SNCA viab count, IP6K1 inh, SNCA expr inh)
Cc1nn2c(c1-c1ccccc1-c1ccccc1)N(Cc1ccc(O)cc1)CCC2	SNCA viab count inconclusive, SNCA expr inh inconclusive, KDM5B inh 28µM
CC(C)Cc1nc2nccc(-c3ccsc3)n2n1	KDM5B inh 28µM
O=C(C1CCN(C(=O)N2CC3CC(C2)[C@H]2CCCC(=O)N2C3)CC1)N1CCN(c2ccccn2)CC1 (stereo partly drawn)	KDM5B inh 25µM
O=C1CCN(C(=O)C2CCC2)CCCC(C(=O)N2CCN(c3ccccn3)CC2)CCN1 (stereo not drawn)	KDM5B inh 22.4µM
Cc1cccc(CN2CCCn3nc(C)c(-c4ccccc4-c4ccccc4)c32)n1	SNCA viab count inconclusive, SNCA expr inh 4.5µM, KDM5B inh inconclusive
Cn1cnc(S(=O)(=O)NCC2Cn3cccc3CN2Cc2ccccc2)c1 (stereo not drawn)	KDM5B inh 28µM
Cc1ccc(F)cc1-c1nccc2c(=O)cc(N(C)C)oc12	KDM5B inh 40µM
COc1ccc(NC(=O)CSc2nnc3scc(-c4ccc(Cl)cc4)n23)cc1	SNCA viab count inconclusive
COc1cc2ncnc(Nc3ccc(F)c(Cl)c3)c2cc1NC(=O)/C=C/CN1CCCCC1	SNCA viab count 23.8µM (no result: SNCA expr inh, KDM5B inh)
O=C(Cc1c[nH]c2ncc(-c3ccc(Oc4ccccc4)cc3)cc12)N1CCOCC1	SNCA viab count inconclusive, SNCA expr inh 25µM, KDM5B inh 40µM
O=C(CSc1ncnc2ccccc12)Nc1ccc(F)c(F)c1	none (no result: SNCA viab count, IP6K1 inh, SNCA expr inh)
COc1ccc(Cl)cc1-c1ccc2c(c1)C(=O)N1C[C@@H](NS(=O)(=O)c3ccc(F)cc3)C[C@H]1C(=O)N2	SNCA viab count inconclusive, SNCA expr inh inconclusive, KDM5B inh 31.6µM
CC(C)n1cc2cc(C(=O)NCc3cnccn3)sc2c1	KDM5B inh 15.8µM
O=C(NCc1ccc(F)cc1)C1CCCN(C(=O)c2cccc(C(F)(F)F)c2)C1 (stereo not drawn)	none (no result: SNCA viab count, IP6K1 inh, SNCA expr inh)
COc1ccc(C(CNC(=O)CCc2nc(-c3ccncc3)no2)N2CCCCC2)cc1 (stereo not drawn)	none (no result: SNCA viab count, IP6K1 inh, SNCA expr inh)
O=C(O)C1CNCCN(C(=O)c2nc3ccc(F)cc3[nH]2)C1 (stereo not drawn)	none
O=C(NCCc1ccccc1F)c1ccc2nc(-c3cccnc3Cl)oc2c1	none (no result: KDM5B inh)
C=CCO[C@@H]1CCN2C(=O)c3cc(-c4ccc(OC)cc4)ccc3NC(=O)[C@H]12	KDM5B inh 35.5µM
CC1(COc2ccc3[nH]ccc3c2)COc2ccc(C(=O)N3CCOCC3)cc2N1 (stereo not drawn)	none
CCN1CCN(c2ccc(-c3nc(CCCc4ccccc4)no3)cn2)CC1	KDM5B inh inconclusive
COc1ccc(-c2ccnc3ncnn23)c(F)c1	KDM5B inh 28µM
CSc1ccc(C2c3c(-c4ccccc4O)n[nH]c3C(=O)N2CCO)cc1 (stereo not drawn)	none (no result: SNCA viab count, IP6K1 inh, SNCA expr inh)
CN(C)c1ccc2ncc(Nc3ccccc3Cl)n2n1	KDM5B inh 35µM
O=C(c1ccccc1Cl)N1CCCC2(C1)Nc1cccnc1NC2=NC1CCCC1 (stereo not drawn)	KDM5B inh inconclusive
COc1cc(C2CC(=O)Nc3nc(C)[nH]c(=O)c32)ccc1OCc1ccccc1Cl (stereo not drawn)	none (no result: SNCA viab count, IP6K1 inh, SNCA expr inh)
O=C(NCC1Cn2cccc2CN1Cc1ccccc1)c1ccccn1 (stereo not drawn)	none (no result: KDM5B inh)
CCOc1ccccc1-c1noc(-c2nnn3c2COC(c2cccc(OC)c2)C3)n1 (stereo not drawn)	none
CC(C)c1noc(-c2cccn3c(CNC(=O)c4cccc(Cl)c4)nnc23)n1	KDM5B inh 22.4µM
COc1ccc(/C=C/c2ccc3c(c2)C(=O)N2CC[C@H](N)[C@H]2C(=O)N3)cc1	KDM5B inh 35µM
CCCSC1=C(C#N)C(c2ccc(C)cc2)CC(=O)N1 (stereo not drawn)	none (no result: SNCA viab count, IP6K1 inh, SNCA expr inh)
CCc1noc(-c2cccn3c(CNC(=O)c4ccccc4)nnc23)n1	KDM5B inh 28.2µM
Cc1cc2c(-c3ccccc3C)nc(-c3c(C)noc3C)cc2[nH]1	KDM5B inh 32µM
CN(C)C[C@@H]1CN(c2ccccn2)C[C@H]1NC(=O)c1cnco1	KDM5B inh 31.6µM
COc1ccc(-c2cc(C(=O)NCCc3ccccc3F)c3cnn(C)c3n2)cc1	none (no result: KDM5B inh)
CC(C)c1nc2nccc(-c3ccco3)n2n1	KDM5B inh inconclusive
Cc1ccc(CNC(=O)NC(=O)C(F)(F)F)cc1	none (no result: SNCA viab count, IP6K1 inh, SNCA expr inh)
Cn1nccc1OCc1cn2c(=O)n(C)cc(-c3cccc(OCc4ccccc4)c3)c2n1	SNCA viab count inconclusive, SNCA expr inh inconclusive, KDM5B inh 40µM
COc1cccc(NC(=O)c2cc(-c3ccccc3C(F)(F)F)nc3c2cnn3C)c1	none (no result: SNCA viab count, SNCA expr inh, KDM5B inh)
COc1ccc(Cl)cc1C(=O)N1CCN(C(=O)c2nnn3c2COC(c2ccccc2)C3)CC1 (stereo not drawn)	SNCA expr inh inconclusive
O=C(c1ccc(Cl)cc1)N1CC2(CCCN(Cc3cccnc3)C2)Cc2ccccc21 (stereo not drawn)	SNCA viab count inconclusive, SNCA expr inh inconclusive
O=C(NC1CC(c2nnc(CO)n2C2CC2)C1)c1cccn2cnnc12 (stereo not drawn)	KDM5B inh 28µM
Cc1ccc(-c2ccc3nnc(CNC(=O)COc4cccc(C)c4)n3n2)cc1	KDM5B inh 10µM
COc1cccc(-c2cc3c(ccn3C(C)C)c(C(=O)NCc3c(C)cc(C)[nH]c3=O)n2)c1	none
COc1ncccc1Nc1cnc2ccc(N(C)Cc3ccc(F)cc3)nn12	SNCA expr inh inconclusive, KDM5B inh 32µM
COc1ccc(-c2ccc3c(c2)C(=O)N2CC[C@H](NC(=O)CCC(=O)O)[C@H]2C(=O)N3)cc1	KDM5B inh 20µM
Cc1nc(C)c(C(=O)N2CCC(N3CC4CC(C3)[C@H]3CCCC(=O)N3C4)CC2)s1 (stereo partly drawn)	KDM5B inh 15.8µM
COc1ccc(N(Cc2cc3cc(OC)ccc3[nH]c2=O)C(=O)c2cccc(Cl)c2)cc1	none
CN(C)CCNC(=O)c1nc2nc(-c3ccccc3)c(Cl)cc2n1C	KDM5B inh 40µM
CCOC(=O)C(NC(=O)COc1c(C)cc(C)cc1C)C(=O)OCC	none (no result: SNCA viab count, IP6K1 inh, SNCA expr inh)
CC1(C)N=C(c2ccc(Br)cc2)C(=S)N1	none (no result: SNCA viab count, IP6K1 inh, SNCA expr inh)
Cc1ccc2oc(C(=O)N(C)CCOc3ccc(F)cc3)cc(=O)c2c1	none (no result: SNCA viab count, IP6K1 inh, SNCA expr inh)
CC(=O)c1ccc(NC(=O)N[C@H]2CO[C@H]3[C@@H]2OC[C@@H]3n2nnnc2Oc2cccc(N(C)C)c2)cc1	none
